Source: PubChem BioAssay AID1159580 (chemical genetic matrix, 2015)
Among all 5,500 compounds or so, about 2,000 (36%) were called active. Inconclusive results (about 18%) are left out. Cut-off read from the data, not from the text of the source: active = normalized growth mostly below about 0.91 (no sharp cut-off); inconclusive = no clear call, values can overlap the other calls; inactive = mostly above about 0.92. Some of the results follow.

Assay: chemical genetic growth profiling, strain panel (AID 1159580);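 note: tested at 20 µM; growth read once vehicle control cultures reached saturation at 30 °C; 1 = growth at the plate median or of vehicle wells; lower values mean less growth of the strain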
Conditions: S. cerevisiae deletion strains, growth OD

Measured: normalized growth

OC1CCCCC1N1CCC(c2ccccc2)CC1 (stereo not given)
inactive: locus YAL013W, strain DEP1, hits give low values 0.998 | locus YAL021C, strain ccr4, hits give low values 0.998 | locus YAL026C, strain drs2, hits give low values 0.994 | locus YAL030W, strain snc1, hits give low values 0.992 | locus YAL040C, strain CLN3, hits give low values 0.998 | locus YBL061C, strain skt5, hits give low values 0.994 | locus YBR009C, strain hhf1, hits give low values 0.957 | locus YBR023C, strain chs3, hits give low values 0.999 | locus YBR171W, strain sec66, hits give low values 0.99 | locus YBR231C, strain swc5, hits give low values 0.993 | locus YBR279W, strain paf1, hits give low values 0.999 | locus YCL011C, strain gbp2, hits give low values 0.996 | locus YCL016C, strain dcc1, hits give low values 0.989 | locus YCL061C, strain MRC1 (second series), hits give low values 1.01 | locus YCL061C, strain MRC1, hits give low values 0.993 | locus YCL069W, strain vba3, hits give low values 0.989 | locus YCR088W, strain abp1, hits give low values 0.983 | locus YDL005C, strain med2, hits give low values 0.992 | locus YDL040C, strain nat1, hits give low values 0.993 | locus YDR001C, strain nth1, hits give low values 0.984 | locus YDR069C, strain doa4, hits give low values 0.998 | locus YDR137W, strain rgp1, hits give low values 0.945 | locus YDR150W, strain NUM1, hits give low values 1 | locus YDR159W, strain sac3, hits give low values 0.997 | locus YDR195W, strain ref2 0.941 | locus YDR297W, strain sur2, hits give low values 0.995 | locus YDR334W, strain swr1, hits give low values 0.996 | locus YDR335W, strain msn5, hits give low values 0.997 | locus YDR363W, strain ESC2, hits give low values 1.01 | locus YDR392W, strain spt3, hits give low values 0.902 | locus YEL003W, strain gim4, hits give low values 0.994 | locus YEL037C, strain rad23, hits give low values 0.99 | locus YEL061C, strain CIN8 (second series), hits give low values 0.989 | locus YER002W, strain NOP16, hits give low values 0.992 | locus YER015W, strain faa2, hits give low values 0.992 | locus YER016W, strain bim1, hits give low values 0.993 | locus YER111C, strain swi4, hits give low values 0.978 | locus YER155C, strain BEM2 (second series), hits give low values 0.96 | locus YFR010W, strain ubp6, hits give low values 0.988 | locus YGL167C, strain pmr1, hits give low values 0.986 | locus YGL173C, strain kem1, hits give low values 0.994 | locus YGL227W, strain vid30, hits give low values 0.988 | locus YGL240W, strain doc1, hits give low values 1.01 | locus YGL253W, strain hxk2, hits give low values 0.996 | locus YGR078C, strain PAC10, hits give low values 1.01 | locus YGR229C, strain SMI1, hits give low values 1.01 | locus YHR013C, strain ard1, hits give low values 0.941 | locus YHR027C, strain rpn1, hits give low values 0.988 | locus YHR030C, strain SLT2, hits give low values 0.979 | locus YHR079C, strain IRE1, hits give low values 0.983 | locus YHR142W, strain chs7, hits give low values 1.01 | locus YJL092W, strain hpr5, hits give low values 0.989 | locus YJL095W, strain BCK1 (second series), hits give low values 0.993 | locus YJL095W, strain BCK1, hits give low values 0.984 | locus YJL115W, strain asf1, hits give low values 0.991 | locus YJL129C, strain trk1, hits give low values 1.02 | locus YJL154C, strain vps35, hits give low values 0.987 | locus YJL164C, strain tpk1, hits give low values 1 | locus YJL166W, strain qcr8, hits give low values 1 | locus YJL187C, strain SWE1, hits give low values 0.996 | locus YJR066W, strain TOR1, hits give low values 0.934 | locus YKL160W, strain elf1, hits give low values 1.02 | locus YKR026C, strain gcn3, hits give low values 0.975 | locus YKR091W, strain srl3, hits give low values 0.983 | locus YLL001W, strain dnm1, hits give low values 0.981 | locus YLL026W, hits give low values 0.995 | locus YLL041C, strain sdh2, hits give low values 0.99 | locus YLR027C, strain aat2, hits give low values 0.992 | locus YLR113W, strain HOG1, hits give low values 0.999 | locus YLR221C, strain rsa3, hits give low values 1.01 | locus YLR258W, strain gsy2, hits give low values 0.984 | locus YLR262C, strain YPT6 (second series), hits give low values 0.945 | locus YLR320W, strain mms22, hits give low values 0.998 | locus YLR342W, strain FKS1, hits give low values 0.981 | locus YLR357W, strain rsc2, hits give low values 0.979 | locus YLR370C, strain arc18, hits give low values 0.992 | locus YLR384C, strain iki3, hits give low values 0.983 | locus YML120C, strain ndi1, hits give low values 1.02 | locus YMR058W, strain fet3, hits give low values 0.999 | locus YMR125W, strain sto1, hits give low values 0.988 | locus YMR129W, hits give low values 0.985 | locus YMR205C, strain PFK2, hits give low values 0.953 | locus YMR231W, strain pep5, hits give low values 0.988 | locus YMR307W, strain GAS1, hits give low values 0.991 | locus YNL071W, strain lat1, hits give low values 0.999 | locus YNL128W, strain TEP1, hits give low values 0.978 | locus YNL153C, strain GIM3, hits give low values 0.997 | locus YNL175C, strain NOP13, hits give low values 0.994 | locus YNL183C, strain NPR1, hits give low values 0.937 | locus YNL197C, strain WHI3, hits give low values 0.993 | locus YNL209W, strain ssb2, hits give low values 0.993 | locus YNL224C, strain SQS1, hits give low values 0.997 | locus YNL248C, strain rpa49, hits give low values 1.02 | locus YNL322C, strain KRE1 (second series), hits give low values 0.992 | locus YNR049C, strain mso1, hits give low values 0.989 | locus YOR001W, strain rrp6, hits give low values 1.01 | locus YOR070C, strain gyp1, hits give low values 0.992 | locus YOR080W, strain dia2, hits give low values 0.988 | locus YOR083W, strain WHI5 (second series), hits give low values 1 | locus YOR083W, strain WHI5, hits give low values 1.02 | locus YOR106W, strain vam3, hits give low values 1.02 | locus YOR231W, strain MKK1, hits give low values 0.986 | locus YOR265W, strain rbl2, hits give low values 0.993 | locus YOR270C, strain vph1, hits give low values 1 | locus YOR290C, strain snf2, hits give low values 0.911 | locus YPL051W, strain arl3, hits give low values 0.999 | locus YPL078C, strain atp4, hits give low values 1.01 | locus YPL106C, strain sse1, hits give low values 0.98 | locus YPL240C, strain hsp82, hits give low values 1 | locus YPL256C, strain CLN2, hits give low values 1
